Reference: PubChem BioAssay AID2620 (National Center for Advancing Translational Sciences (NCATS), 2010)
Results filed as inconclusive are left out. Active and inactive are the calls of the source. Calls follow the shape of the dose curve; as a rule, active = well fitted curve in the direction sought with a large enough effect; inconclusive = small, poorly fitted or top-dose-only effect, or another doubt; inactive = no such curve, though single readings can be large or run the other way.

Target: Pyruvate kinase PKM (Homo sapiens) (UniProt P14618)
Sequence (P14618 whole entry, looked up, canonical isoform): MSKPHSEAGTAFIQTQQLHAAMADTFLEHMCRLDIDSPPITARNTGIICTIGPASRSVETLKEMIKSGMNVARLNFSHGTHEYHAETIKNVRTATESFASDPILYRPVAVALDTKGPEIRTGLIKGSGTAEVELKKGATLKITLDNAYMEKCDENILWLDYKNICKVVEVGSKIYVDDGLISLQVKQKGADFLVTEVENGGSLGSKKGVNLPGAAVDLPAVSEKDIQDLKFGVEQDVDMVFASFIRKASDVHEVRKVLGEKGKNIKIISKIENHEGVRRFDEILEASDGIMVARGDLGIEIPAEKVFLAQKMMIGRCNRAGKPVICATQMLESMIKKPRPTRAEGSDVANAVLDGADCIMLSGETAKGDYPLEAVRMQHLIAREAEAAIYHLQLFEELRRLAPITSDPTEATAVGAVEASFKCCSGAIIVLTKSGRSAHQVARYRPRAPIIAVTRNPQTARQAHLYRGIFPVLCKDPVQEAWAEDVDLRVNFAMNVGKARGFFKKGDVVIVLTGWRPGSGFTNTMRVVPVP
Experiment: Secondary LDH Assay for Activators of Human Pyruvate Kinase M1 Isoform: for Probe SAR
Summary of the method: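 10 nM hPK-M1 coupled to 1 uM LDH, with 0.1 mM PEP, 4.0 mM ADP, 0.2 mM NADH, 50 mM Tris pH 8.0, 200 mM KCl, 15 mM MgCl2 (final). NADH fluorescence depletion followed kinetically 3-6 min; initial rates normalized to uninhibited controls.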

Row | SMILES | outcome
1 | O=C1CCc2cc(Cl)c(S(=O)(=O)Nc3ccc(Cl)c(Cl)c3)cc2N1 | inactive
2 | Cc1ccc(NS(=O)(=O)c2ccc3c(c2)C(Cl)(Cl)C(=O)N3)cc1C | inactive
3 | Cc1ccc(Nc2c(-c3ccsc3)nc3cccc(C)n23)cc1 | inactive
4 | O=C1c2ccccc2C(=O)N1Cc1cccnc1 | inactive
5 | Cc1ccc(NS(=O)(=O)c2cc3c(cc2-c2ccccc2)NC(=O)CO3)cc1C | inactive
6 | O=C1CCc2cc(S(=O)(=O)Nc3cccc4ccccc34)ccc2N1 | inactive
7 | N#Cc1cccc(NS(=O)(=O)c2ccc3c(c2)CCC(=O)N3)c1 | inactive
8 | Cc1ccc(NS(=O)(=O)c2ccc3c(ccn3C)c2)cc1C | inactive
9 | O=C1c2ccccc2C(=O)N1c1ccc(O)cc1 | inactive
10 | Cc1ccc(N2C(=O)c3ccccc3C2=O)c(C)c1 | inactive
11 | Nc1cc(S(=O)(=O)N2CCN(S(=O)(=O)c3ccc4c(c3)OCCO4)CC2)ccn1 | inactive
12 | COc1ccccc1NS(=O)(=O)c1ccc2c(c1)CCC(=O)N2 | inactive
13 | COc1cccc(N2C(=O)c3ccccc3C2=O)c1 | inactive
14 | O=C1CCc2cc(S(=O)(=O)Nc3cc(F)cc(Cl)c3)c(F)cc2N1 | inactive
15 | CSc1cc2c(s1)c1cnn(Cc3cccc(O)c3)c(=O)c1n2C | inactive
16 | COc1ccccc1N1C(=O)c2ccccc2C1=O | inactive
17 | Cc1ccc(C)c(OC2=NS(=O)(=O)c3ccccc32)c1 | inactive
18 | O=S1(=O)N=C(Oc2ccccc2Cl)c2ccccc21 | inactive
19 | CN(C)c1cccc(S(=O)(=O)N2CCN(S(=O)(=O)c3ccc4c(c3)OCCO4)CC2)c1 | inactive
